The text below walks through data of PubChem BioAssay (Tox21).

Molecules are shown by their SMILES. Values without a mark were called inactive. Records with an inconclusive call do not appear. Calls of active or inactive are those of the source. Unless noted, calls follow the shape of the dose curve; as a rule, active = well fitted curve in the direction sought with a large enough effect in the repeat runs; inconclusive = weak or mixed curves; inactive = no such curve, though single readings can be large; an effect the other way counts as inactive or inconclusive.

Assay [1] deals with Thyrotropin-releasing hormone receptor (Homo sapiens) (UniProt P34981). Description: qHTS assay to identify small molecule agonists of the thyrotropin-releasing hormone receptor (TRHR) signaling pathway (AID 1346891; calls by dose curve;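 also: HEK293 cells expressing TRHR with calcium dye readout; series mostly up to about 58 µM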). Summed up:
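In 1536-format, 1500 TRHR-Hek293 cells per well grew 18 h, took up calcium dye for 2 h at 37 °C, received compound, and were read kinetically; 15-point titrations, triplicates.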

Assay [2] in a line: Human pregnane X receptor (PXR) small molecule agonists, qHTS cell viability counter screen (AID 1346977). Also: nearly all actives have a fitted effect of over 50% in size. Also: potency is read from the fitted curve at half-maximal effect. Summed up:
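Readout is CellTiter-Fluor fluorescence from PXR-Luc HepG2 cells. Plated cells rested 5hr, then were treated with compounds for 24hr at 37C and 5% CO2, with reagent present during the last hour.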

A short description of assay [3]: Caspase-3/7 induction in HepG2 cells by small molecules, qHTS assay (AID 1346978). Also: nearly all actives have a fitted effect of over 15% in size. In a few lines: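 Caspase-3/7 induction was measured by Caspase-Glo 3/7 luminescence (30 min, room temperature) after a 17 hr compound exposure of wild-type HepG2 cells seeded at 2,000 per well and pre-incubated 5 hr.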
(In qHTS, concentration-response curves come from the screen itself.)

The nature of assay [4]: Caspase-3/7 induction in CHO-K1 cells by small molecules, qHTS cell viability counter screen (AID 1346979). Also: nearly all actives have a fitted effect of over 35% in size. Also: potency is read from the fitted curve at half-maximal effect. In a few lines:
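To flag cytotoxic compounds, treated CHO-K1 wild-type cells were given CellTiter-Fluor at 16hr and read fluorescently after 1hr at 37C; the caspase-3/7 luminescence was measured in these same wells.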

A short description of assay [5]: Caspase-3/7 induction in CHO-K1 cells by small molecules, qHTS assay (AID 1346980). Also: nearly all actives have a fitted effect of over 15% in size. In a few lines: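 Luminescent Caspase-Glo 3/7 read (30min, room temperature) quantified apoptosis induction. Cells were wild-type CHO-K1, treated with compound for 17hr at 37 C and 5% CO2.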
The nature of assay [6]: Caspase-3/7 induction in HepG2 cells by small molecules, qHTS cell viability counter screen (AID 1346981). Also: nearly all actives have a fitted effect of over 30% in size. Also: potency is read from the fitted curve at half-maximal effect. As to activity change, negative = cytotoxicity: series mostly up to about 92 µM. In a few lines: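 Wild-type HepG2 cells, 2,000/well, settled 5 hr at 37 C, 5% CO2 before compound addition. Viability read by CellTiter-Fluor fluorescence, reagent added after 16 hr compound exposure, then 1 hr at 37C, in the same wells as the caspase read.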
The target of assay [7] is Nuclear receptor subfamily 1 group I member 2 (Rattus norvegicus) (UniProt Q9R1A7). Description: Rat pregnane X receptor (rPXR) activation by small molecules, qHTS assay (AID 1346983). Also: nearly all actives have a fitted effect of over 20% in size. The conditions noted are these: rPXR luciferase reporter cells, One-Glo luminescence, 24 h; max activation: active compounds read high. Summed up: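 Luminescent readout (One-Glo luciferase, 30 min room temperature) followed 24 hr compound treatment at 37 C of rPXR cells plated 2,000 per well and preincubated 5hr; qHTS format with compounds delivered in DMSO.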

The target in assay [8] is Nuclear receptor subfamily 1 group I member 2 (Homo sapiens) (UniProt O75469). Description: CYP3A4 induction through human pregnane X receptor (PXR) by small molecules, qHTS assay (AID 1346984). Also: nearly all actives have a fitted effect of over 40% in size. Summed up: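 DPX-2 HepG2 cells carrying a PXR response element and CYP3A4-promoter luciferase construct, treated with compounds 24 hr at 37C. Then P450-Glo CYP3A4 Luciferin-IPA substrate (3uM final) for 3 hr at 37C, One-Glo added, luminescence read.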

The target is the same in assay [9]. Description: Human pregnane X receptor (PXR) activation by small molecules, qHTS assay (AID 1346985). Also: nearly all actives have a fitted effect of over 40% in size. In a few lines: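 DPX-2 cells (HepG2 co-transfected with a PXR response element and a CYP3A4-promoter luciferase construct) were seeded at 2,000 per well, rested 5 hr at 37C, then exposed to DMSO-dissolved compounds for 24 hr. Activation was read as luciferase luminescence.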

In assay [10] the target is Cytochrome P450 2D6 (Homo sapiens) (UniProt P10635). Description: Cytochrome P450 Family 2 Subfamily D Member 6 (CYP2D6) small molecule antagonists: luciferase reporter qHTS assay (AID 1671196). Also: series mostly up to about 120 µM; nearly all actives have a fitted effect of over 50% in size. Summed up: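 Cell-free P450-Glo system: CYP2D6 with proluciferin substrate was pre-incubated with compound for 10 min, then reacted with NADPH regeneration for 1 h at room temperature. Luciferin product was detected after 20 min, and data were reported as relative luminescence units.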

Assay [11] concerns the target Cytochrome P450 2C19 (Homo sapiens) (UniProt P33261). Description: Cytochrome P450 Family 2 Subfamily C Member 19 (CYP2C19) small molecule antagonists: luciferase reporter qHTS assay (AID 1671197). Also: nearly all actives have a fitted effect of over 65% in size. Also: potency is read from the fitted curve at half-maximal effect. As to activity change, negative = inhibition: series mostly up to about 120 µM. In a few lines: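 Inhibition of CYP2C19 was scored from loss of luminescence in a P450-Glo proluciferin substrate assay, NADPH-started and run 1 h at 37C, with ketoconazole as positive control.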
A general note: Reporter assays use an easily measured gene product as a stand-in for the process of interest.

In assay [12] the target is Voltage-gated inwardly rectifying potassium channel KCNH2 (Homo sapiens) (UniProt Q12809). Description: Human Ether-a-go-go-Related Gene (hERG) channel small molecule antagonists: fluorescence cell-based qHTS assay (AID 1671200).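 Also: hERG-expressing U2OS cells given a thallium stimulus after FluxOR II dye loading; series mostly up to about 77 µM; nearly all actives have a fitted effect of over 50% in size.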 Summed up:
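Measured: Tl+ flux via fluorescence (480/540 nm) in hERG-expressing U2OS cells after 1 h dye loading at room temperature.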
In general terms: hERG is a cardiac potassium channel; its block is linked to QT prolongation.

Assay [13] addresses Cytochrome P450 3A4 (Homo sapiens) (UniProt P08684). Description: Cytochrome P450 Family 3 Subfamily A Member 4 (CYP3A4) small molecule antagonists: luciferase reporter qHTS assay (AID 1671201). Also: nearly all actives have a fitted effect of over 50% in size. Also: potency is read from the fitted curve at half-maximal effect. As to activity change, negative = inhibition: series mostly up to about 120 µM. In a few lines:
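Setup: enzyme-substrate mix, compound pin transfer, 10 min RT. Reaction: NADPH regeneration solution, 1 h RT. Readout: detection reagent stops turnover, luminescence measured after 20 min, expressed in relative luminescence units.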

Assay [14] deals with Nuclear receptor subfamily 1 group I member 2 (Homo sapiens) (UniProt O75469). Description: Human pregnane X receptor (PXR) small molecule agonists, qHTS assay (AID 1346982). Also: nearly all actives have a fitted effect of over 35% in size. Also: potency is read from the fitted curve at half-maximal effect. In a few lines: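 PXR-Luc HepG2 reporter cells (CYP3A4-driven luciferase) in 5% charcoal-stripped FBS medium, plated 5 h before compound addition, then treated 24 h at 37C. Luciferase read by ONE-Glo luminescence after 30 min at room temperature.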

For assay [15], the target named is Cytochrome P450 2C9 (Homo sapiens) (UniProt P11712). Description: Cytochrome P450 Family 2 Subfamily C Member 9 (CYP2C9) small molecule antagonists: luciferase reporter qHTS assay (AID 1671198). Also: nearly all actives have a fitted effect of over 50% in size. Also: potency is read from the fitted curve at half-maximal effect. As to activity change, negative = inhibition: series mostly up to about 120 µM. In a few lines:
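Enzyme-substrate mix preincubated with compound 10 min at room temperature; reaction started with NADPH regeneration solution, 1 h 37C. Luminescent luciferin product read after 20 min detection reagent.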

The target in assay [16] is Cytochrome P450 1A2 (Homo sapiens) (UniProt P05177). Description: Cytochrome P450 Family 1 Subfamily A Member 2 (CYP1A2) small molecule antagonists: luciferase reporter qHTS assay (AID 1671199). Also: nearly all actives have a fitted effect of over 50% in size. Also: potency is read from the fitted curve at half-maximal effect. As to activity change, negative = inhibition: series mostly up to about 120 µM. In a few lines:
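P450-Glo CYP1A2 enzyme–proluciferin substrate mix with compound 10 min at room temperature, then NADPH regeneration 1 h at room temperature. Luciferin detection reagent added, luminescence read after 20 min; furafylline positive control.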
% is scaled to controls: 0 for no effect and ±100 for the full control effect.

Cytochrome P450 2C19 (Homo sapiens), sequence (P33261 whole entry, looked up): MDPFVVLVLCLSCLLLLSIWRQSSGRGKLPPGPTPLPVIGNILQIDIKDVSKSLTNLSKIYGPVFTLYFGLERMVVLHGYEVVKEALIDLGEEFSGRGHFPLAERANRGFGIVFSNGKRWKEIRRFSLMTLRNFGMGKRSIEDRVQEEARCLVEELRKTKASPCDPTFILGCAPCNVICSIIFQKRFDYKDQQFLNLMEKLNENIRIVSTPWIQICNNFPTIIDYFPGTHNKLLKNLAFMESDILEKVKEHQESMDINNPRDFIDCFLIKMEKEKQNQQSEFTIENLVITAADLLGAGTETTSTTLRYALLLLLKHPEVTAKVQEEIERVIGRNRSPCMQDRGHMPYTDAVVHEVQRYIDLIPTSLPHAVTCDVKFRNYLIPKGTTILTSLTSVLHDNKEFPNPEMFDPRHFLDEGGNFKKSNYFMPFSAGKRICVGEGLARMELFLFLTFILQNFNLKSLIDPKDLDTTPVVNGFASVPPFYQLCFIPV
Cytochrome P450 2C9 (Homo sapiens), sequence (P11712 whole entry, looked up): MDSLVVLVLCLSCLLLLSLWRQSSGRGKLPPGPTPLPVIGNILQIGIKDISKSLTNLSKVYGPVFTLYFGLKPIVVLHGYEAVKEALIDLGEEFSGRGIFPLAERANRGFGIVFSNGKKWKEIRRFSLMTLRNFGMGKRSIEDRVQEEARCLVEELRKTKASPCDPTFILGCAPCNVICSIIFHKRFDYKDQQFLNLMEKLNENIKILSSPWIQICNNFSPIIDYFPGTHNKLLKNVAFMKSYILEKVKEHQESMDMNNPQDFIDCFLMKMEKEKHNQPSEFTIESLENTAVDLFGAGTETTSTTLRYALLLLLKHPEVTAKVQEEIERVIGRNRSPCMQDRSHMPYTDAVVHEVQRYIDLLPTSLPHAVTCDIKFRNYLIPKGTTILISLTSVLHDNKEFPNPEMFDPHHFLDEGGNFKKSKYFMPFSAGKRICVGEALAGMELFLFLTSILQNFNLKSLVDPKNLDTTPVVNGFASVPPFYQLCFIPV
Cytochrome P450 2D6 (Homo sapiens), sequence (P10635 whole entry, looked up): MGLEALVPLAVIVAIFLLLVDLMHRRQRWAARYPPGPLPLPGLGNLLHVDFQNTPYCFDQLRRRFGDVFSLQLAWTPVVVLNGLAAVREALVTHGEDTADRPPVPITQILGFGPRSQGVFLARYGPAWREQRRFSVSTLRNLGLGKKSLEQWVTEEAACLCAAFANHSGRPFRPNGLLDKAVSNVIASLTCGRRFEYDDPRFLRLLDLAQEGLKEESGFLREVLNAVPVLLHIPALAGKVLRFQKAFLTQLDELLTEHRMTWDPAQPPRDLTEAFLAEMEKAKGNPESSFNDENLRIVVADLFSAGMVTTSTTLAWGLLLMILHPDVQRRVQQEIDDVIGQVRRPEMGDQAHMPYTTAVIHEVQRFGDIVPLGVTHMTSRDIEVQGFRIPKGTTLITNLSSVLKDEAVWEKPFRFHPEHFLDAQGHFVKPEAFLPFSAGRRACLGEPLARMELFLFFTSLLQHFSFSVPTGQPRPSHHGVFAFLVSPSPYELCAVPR
Nuclear receptor subfamily 1 group I member 2 (Homo sapiens), sequence (O75469 whole entry, looked up): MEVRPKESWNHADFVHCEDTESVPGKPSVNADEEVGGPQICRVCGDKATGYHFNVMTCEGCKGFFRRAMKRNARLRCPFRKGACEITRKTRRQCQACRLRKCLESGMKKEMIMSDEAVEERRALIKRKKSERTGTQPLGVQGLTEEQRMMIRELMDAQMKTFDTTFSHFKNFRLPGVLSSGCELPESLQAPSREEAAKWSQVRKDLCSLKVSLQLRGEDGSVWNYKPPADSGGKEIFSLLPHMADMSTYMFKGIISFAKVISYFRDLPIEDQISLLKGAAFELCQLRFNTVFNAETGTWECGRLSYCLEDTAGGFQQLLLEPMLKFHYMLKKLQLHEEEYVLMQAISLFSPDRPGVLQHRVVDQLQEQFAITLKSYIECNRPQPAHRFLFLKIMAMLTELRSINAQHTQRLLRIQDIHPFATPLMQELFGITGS
Cytochrome P450 3A4 (Homo sapiens), sequence (P08684 whole entry, looked up): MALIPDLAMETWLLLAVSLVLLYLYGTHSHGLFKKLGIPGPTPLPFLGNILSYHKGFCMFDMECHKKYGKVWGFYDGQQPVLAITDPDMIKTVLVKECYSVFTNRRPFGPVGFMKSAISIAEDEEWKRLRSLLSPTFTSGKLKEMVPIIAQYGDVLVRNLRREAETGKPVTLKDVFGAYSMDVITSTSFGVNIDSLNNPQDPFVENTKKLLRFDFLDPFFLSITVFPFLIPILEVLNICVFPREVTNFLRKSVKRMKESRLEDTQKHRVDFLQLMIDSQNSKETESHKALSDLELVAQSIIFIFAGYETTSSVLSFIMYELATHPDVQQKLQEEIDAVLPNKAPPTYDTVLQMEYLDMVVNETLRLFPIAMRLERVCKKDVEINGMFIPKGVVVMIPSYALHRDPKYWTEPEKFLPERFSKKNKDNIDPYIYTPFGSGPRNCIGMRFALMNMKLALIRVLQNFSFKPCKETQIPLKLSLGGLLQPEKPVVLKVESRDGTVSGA
Thyrotropin-releasing hormone receptor (Homo sapiens), sequence (P34981 whole entry, looked up): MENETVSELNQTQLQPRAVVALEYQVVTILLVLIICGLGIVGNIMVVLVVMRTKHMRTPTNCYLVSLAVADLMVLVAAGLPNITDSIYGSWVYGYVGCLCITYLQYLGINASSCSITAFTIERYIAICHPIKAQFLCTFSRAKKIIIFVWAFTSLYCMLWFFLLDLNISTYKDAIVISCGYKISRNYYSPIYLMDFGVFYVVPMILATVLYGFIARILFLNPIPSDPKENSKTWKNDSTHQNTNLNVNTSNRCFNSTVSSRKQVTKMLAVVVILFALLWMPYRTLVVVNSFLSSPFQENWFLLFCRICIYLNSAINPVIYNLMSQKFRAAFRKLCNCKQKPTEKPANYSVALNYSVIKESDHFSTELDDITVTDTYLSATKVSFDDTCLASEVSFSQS
Cytochrome P450 1A2 (Homo sapiens), sequence (P05177 whole entry, looked up): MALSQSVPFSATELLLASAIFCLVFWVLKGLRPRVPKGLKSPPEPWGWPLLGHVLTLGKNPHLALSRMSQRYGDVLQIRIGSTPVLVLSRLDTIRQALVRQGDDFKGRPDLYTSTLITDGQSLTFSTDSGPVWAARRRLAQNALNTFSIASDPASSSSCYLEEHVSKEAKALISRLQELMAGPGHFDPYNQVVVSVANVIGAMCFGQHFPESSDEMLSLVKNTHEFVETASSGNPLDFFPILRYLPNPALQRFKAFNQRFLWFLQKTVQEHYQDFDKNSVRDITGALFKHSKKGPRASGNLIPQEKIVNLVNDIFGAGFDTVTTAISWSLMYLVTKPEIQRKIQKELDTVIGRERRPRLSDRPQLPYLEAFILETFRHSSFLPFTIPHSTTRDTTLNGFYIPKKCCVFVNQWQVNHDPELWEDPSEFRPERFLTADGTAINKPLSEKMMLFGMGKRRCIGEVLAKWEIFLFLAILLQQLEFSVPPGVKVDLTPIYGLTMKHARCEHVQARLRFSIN
Voltage-gated inwardly rectifying potassium channel KCNH2 (Homo sapiens), sequence (Q12809 whole entry, looked up): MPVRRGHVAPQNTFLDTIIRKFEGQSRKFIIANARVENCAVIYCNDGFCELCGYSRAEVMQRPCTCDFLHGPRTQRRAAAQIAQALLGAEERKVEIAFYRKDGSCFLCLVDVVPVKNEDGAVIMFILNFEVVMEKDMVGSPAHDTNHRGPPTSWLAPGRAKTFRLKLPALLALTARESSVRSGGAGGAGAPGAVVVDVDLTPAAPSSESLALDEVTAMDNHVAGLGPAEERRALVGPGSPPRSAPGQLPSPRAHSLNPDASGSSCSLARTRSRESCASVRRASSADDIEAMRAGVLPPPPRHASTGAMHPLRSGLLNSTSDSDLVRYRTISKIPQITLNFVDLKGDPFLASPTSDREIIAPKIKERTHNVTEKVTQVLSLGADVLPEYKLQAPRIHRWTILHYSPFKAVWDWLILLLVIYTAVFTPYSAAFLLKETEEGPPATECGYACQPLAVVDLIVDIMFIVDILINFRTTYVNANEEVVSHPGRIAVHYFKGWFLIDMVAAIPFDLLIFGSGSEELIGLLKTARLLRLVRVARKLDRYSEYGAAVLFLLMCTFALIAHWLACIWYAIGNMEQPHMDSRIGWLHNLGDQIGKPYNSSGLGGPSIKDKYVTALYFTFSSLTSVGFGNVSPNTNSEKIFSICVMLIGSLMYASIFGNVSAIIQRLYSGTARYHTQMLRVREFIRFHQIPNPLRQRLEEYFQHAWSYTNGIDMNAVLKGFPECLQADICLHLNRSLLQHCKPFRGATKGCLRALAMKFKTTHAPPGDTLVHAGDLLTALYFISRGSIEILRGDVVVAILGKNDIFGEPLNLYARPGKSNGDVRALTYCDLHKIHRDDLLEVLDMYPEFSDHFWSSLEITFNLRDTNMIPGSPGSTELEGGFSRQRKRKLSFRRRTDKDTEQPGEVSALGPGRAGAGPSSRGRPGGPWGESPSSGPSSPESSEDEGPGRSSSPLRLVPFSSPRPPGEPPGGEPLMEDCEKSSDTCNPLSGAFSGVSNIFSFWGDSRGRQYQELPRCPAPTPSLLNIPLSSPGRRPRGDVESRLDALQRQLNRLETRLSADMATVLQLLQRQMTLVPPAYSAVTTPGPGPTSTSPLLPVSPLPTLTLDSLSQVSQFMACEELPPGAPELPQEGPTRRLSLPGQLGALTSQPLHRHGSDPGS
Nuclear receptor subfamily 1 group I member 2 (Rattus norvegicus), sequence (Q9R1A7 whole entry, looked up): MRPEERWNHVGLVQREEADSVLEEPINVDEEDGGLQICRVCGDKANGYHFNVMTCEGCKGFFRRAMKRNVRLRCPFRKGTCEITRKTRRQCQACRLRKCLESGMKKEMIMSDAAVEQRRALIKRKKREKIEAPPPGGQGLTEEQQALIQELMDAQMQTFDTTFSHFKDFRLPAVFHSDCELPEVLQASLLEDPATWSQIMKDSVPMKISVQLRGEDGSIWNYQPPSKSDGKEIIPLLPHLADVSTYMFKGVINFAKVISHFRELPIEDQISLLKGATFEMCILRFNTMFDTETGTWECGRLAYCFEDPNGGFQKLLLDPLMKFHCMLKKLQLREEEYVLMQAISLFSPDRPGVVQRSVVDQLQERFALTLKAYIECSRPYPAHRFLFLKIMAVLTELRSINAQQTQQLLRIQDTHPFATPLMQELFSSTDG

For the compound `Cc1c(Nc2ncccc2C(=O)O)cccc1C(F)(F)F`, in assay [1], the result was inactive. In addition, the Potency entry in assay [2], in [3], in [4], in assay [5], in assay [6] and in [8] was “inactive” throughout. Besides, the Potency result in [9], in assay [10], in assay [11], in assay [12] and in assay [13] was “inactive” throughout. For the same compound, in [7], the max activation was -1.47%.
As for `CCC(C)C1N=C(C)C(C)S1` (stereo unspecified), the call in assay [1] was inactive. The Potency result in assay [2], in assay [3], in assay [4], in [5], in assay [6] and in [12] was “inactive” throughout. In addition, the Potency in assay [14] was 34.4 µM (active); in assay [15], 39.9 µM (active); in assay [13] it was 25.2 µM (active).
Take `CC(C)(C)c1cc(C=O)cc(C(C)(C)C)c1O`: the compound was classed as inactive in assay [1]. Moreover, the Potency result in [2], in assay [3], in assay [4], in [5], in [6] and in assay [14] was “inactive” in each case. Besides, the Potency entry in assay [10], in assay [16], in [12] and in assay [13] was “inactive” in each case.
For the compound `CC/C=C\CCO`, the compound was called inactive in assay [1]. For the same compound, the Potency entry in assay [2], in [3], in [4], in assay [5], in assay [6] and in assay [14] was “inactive” in each case. Besides, the Potency result in [10], in assay [11], in assay [16], in assay [12] and in assay [13] was “inactive” in each case.
On to `CC(=O)S[C@H](C(=O)N[C@H]1Cc2ccccc2[C@H]2CCC[C@@H](C(=O)O)N2C1=O)C(C)C`, for which the outcome in assay [1] was inactive. In addition, the Potency entry in assay [2], in assay [3], in assay [4], in assay [5], in [6] and in [14] was “inactive” each time. Also, the Potency result in assay [10], in assay [11], in [16] and in assay [13] was “inactive” each time.
Turning to `C=CC(C)(O)CC/C=C(/C)CCC=C(C)C` (stereo unspecified), the call in assay [1] was inactive. Moreover, the Potency entry in assay [2], in [3], in assay [4], in assay [5], in [6] and in [12] was “inactive” throughout. Besides, the Potency was 54.5 µM (active) in assay [14], 10 µM (active) in [11], 31.7 µM (active) in assay [15] and 39.9 µM (active) in assay [16].
Consider `COC=O`, for which the activation in [1] was -1.05% [at 5.23 µM]; in assay [14], -0.203% [at 8.39 µM]. Moreover, the activity change, negative = cytotoxicity in assay [2] was 3.92% [at 8.39 µM]; in assay [4] it was 2.52% [at 8.39 µM]; in assay [6] it was 7.73% [at 8.39 µM]. Besides, the caspase activation in assay [3] was -1.76% [at 8.39 µM]. Moreover, the caspase-3/7 activation in assay [5] is -0.739% [at 8.39 µM]. For the same compound, the activity change, negative = inhibition was -23.5% [at 10.5 µM] in [15], -7.2% [at 10.5 µM] in assay [16], -1.77% [at 6.97 µM] in assay [12] and 11.4% [at 10.5 µM] in assay [13].
With `O=C1c2ccccc2C(=O)C1c1ccc2cc(S(=O)(=O)O)cc(S(=O)(=O)O)c2n1`, the compound was called inactive in assay [1]. For the same compound, the Potency in assay [2] was 37.2 µM (active); in [4] it was 33.1 µM (active); in assay [6], 33.1 µM (active); in [16], 43.2 µM (active). Further, the Potency entry in [3], in assay [5], in assay [14], in assay [10], in [12] and in assay [13] was “inactive” each time.
For `O=[N+]([O-])c1ccccc1CCO`, the outcome in assay [1] was inactive. The Potency result in assay [2], in assay [3], in [4], in [5], in assay [6] and in assay [14] was “inactive” each time. The Potency entry in assay [10], in assay [11], in assay [15], in [12] and in assay [13] was “inactive” each time.
With `CC(=O)Nc1cccc(N)c1`, the call in assay [1] was inactive. Besides, the Potency result in [2], in assay [3], in assay [4], in assay [5], in assay [6] and in assay [14] was “inactive” each time. Besides, in assay [12], the Potency result is “inactive”. Further, in assay [11], the Potency was 57.2 µM (active).
